Records with an inconclusive call do not appear. Activity calls are given as the source filed them. The call rests on the fitted dose curve; in most records, active means well fitted curve in the direction sought with a large enough effect; inconclusive means small, poorly fitted or top-dose-only effect, or another doubt; inactive means no such curve, though single readings can be large; an effect the other way counts as inactive or inconclusive.
Columns and labels:
[1] = UWB1.289 Cancer Cell Toxicity qHTS against the NCATS CANVASS Library (AID 1347347); further: nearly all actives have a fitted effect of over 60% in size; further: potency means the concentration at half of the fitted maximal effect
Outline: (§1)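 Following a 4 h pre-incubation of 1000 seeded cells, compounds were pinned in an 11-pnt dilution series and left for 72 h; viability then came from CellTiter-Glo.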

[2] = OV-SAHO Cancer Cell Toxicity qHTS against the NCATS CANVASS Library (AID 1347348); further: nearly all actives have a fitted effect of over 55% in size; further: potency means the concentration at half of the fitted maximal effect
Outline: as §1

[3] = SW1088 Cancer Cell Toxicity qHTS against the NCATS CANVASS Library (AID 1347350); further: nearly all actives have a fitted effect of over 75% in size; further: potency means the concentration at half of the fitted maximal effect
Outline: as §1

[4] = A2780 Cisplatin Sensitive Ovarian Cancer Cell Toxicity qHTS against the NCATS CANVASS Library (AID 1347353); further: nearly all actives have a fitted effect of over 60% in size; further: potency means the concentration at half of the fitted maximal effect
Outline: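 Quantitative HTS format: eleven compound concentrations applied to pre-seeded cells, 72 h incubation at 37 °C, then ATP detection by luminescence.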

[5] = UWB1.289-WTBRCA1 Cancer Cell Toxicity qHTS against the NCATS CANVASS Library (AID 1347354); further: potency means the concentration at half of the fitted maximal effect
Outline: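 Using an ATP-based luminescent reagent after three days of treatment, toxicity is scored across an eleven-concentration range in wells holding 1000 cells each.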

[6] = HPAF-II 12hr Apoptosis Induction qHTS against the NCATS CANVASS Library (AID 1347358)
Outline: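 Twelve-hour compound exposure of HPAF-II cells in DMEM with 10% FBS, then luminescent Caspase-Glo 3/7 detection after 15 min at room temperature; doxorubicin control.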

[7] = G06 Cancer Cell Toxicity qHTS against the NCATS CANVASS Library (AID 1347368); further: nearly all actives have a fitted effect of over 60% in size; further: potency means the concentration at half of the fitted maximal effect
Outline: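 Quantitative HTS in G06 cells (dog glioma): 72 hr treatment, 11 concentrations, then ATP-based luminescent viability readout; bortezomib 0.1 nM–4.6 uM final as reference.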

[8] = qHTS for Hypoxia signaling pathway (HIF-1) antagonists against the NCATS CANVASS Library (AID 1347374); further: nearly all actives have a fitted effect of over 60% in size; further: potency means the concentration at half of the fitted maximal effect
Outline: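 Beta-lactamase reporter under HRE control in ME-180 cells; CoCl2 stimulus (60 uM solution as added), compounds 11-pt qHTS, 17 h 37C. CCF4 dye 2 h RT, 460/530 nm emission. CellTiter-Glo viability in same wells.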

[9] = qHTS for Hypoxia signaling pathway (HIF-1) agonists against the NCATS CANVASS Library (AID 1347375); further: potency means the concentration at half of the fitted maximal effect
Outline: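 An HRE-beta-lactamase ME-180 line is exposed for 17 h to an 11-point compound series, then read by CCF4-AM FRET. Cytotoxicity is measured in parallel in the same wells with CellTiter-Glo, and autofluorescence is checked separately.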

[10] = DH5-alpha competent E. coli microbial cell viability qHTS against the NCATS CANVASS Library (AID 1347377); details: outcome: dose series up to 46.1 µM unless noted
Outline: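 Overnight incubation at 37C, 5% CO2 of E. coli DH5-alpha (diluted to 0.2 OD) with compounds precedes BacTiter-Glo addition. Luminescence, acquired after 20 min at room temperature, reflects viable-cell ATP.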

[11] = qHTS for Activators of p53 Stress Response Pathway screened against the NCATS CANVASS Library (AID 1347388)
Outline: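 Beta-lactamase reporter driven by p53 response elements in HCT-116 cells, read as the 460 nm/530 nm emission ratio after CCF4 loading, following 16 h of exposure to an 11-point series. Cell viability was measured in the same wells by CellTiter-Glo luminescence.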

[12] = qHTS assay for small molecule disruptors of mitochondrial membrane potential screened against the NCATS CANVASS Library (AID 1347389); further: nearly all actives have a fitted effect of over 60% in size; further: potency means the concentration at half of the fitted maximal effect
Outline: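 Cells (HepG2) seeded the day before received compound or DMSO for 1 hr, then Mito-MPS dye for 30 min at 37C; emission at 590 nm over 535 nm gave the polarization signal.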

[13] = Secretion counterscreen for inhibitors of the SERCaMP assay screened against the NCATS CANVASS Library (AID 1347390);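 further: light from luciferase secreted into medium read as a measure of general secretion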; further: potency means the concentration at half of the fitted maximal effect
Outline: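 Counterscreen identifying compounds that disrupt secretion, using SH-SY5Y cells with a constitutively secreted Gaussia luciferase reporter. A 20 h compound exposure (top 77 uM) precedes luminescent detection with coelenterazine.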

[14] = qHTS for activators of Nrf2/ARE signaling pathway screened against the NCATS CANVASS Library (AID 1347391); further: nearly all actives have a fitted effect of over 60% in size; further: potency means the concentration at half of the fitted maximal effect
Outline: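 Activation of Nrf2/ARE was scored in ARE-bla HepG2 cells after 16 h compound exposure using CCF4 beta-lactamase fluorescence ratio readings.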

[15] = qHTS for inhibitors of Wild type Zika virus screened against the NCATS CANVASS Library (AID 1347396); further: potency means the concentration at half of the fitted maximal effect
Outline: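 Using ATP-based luminescence (CellTiter Glo), this screen scores rescue of Vero 766 cells from wild-type Zika killing at 72 h post-infection. Compounds are tested in a concentration series.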

[16] = Redox Reaction Profiling qHTS: Assay Interference Panel against the NCATS CANVASS Library (AID 1347401)
Outline: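 Redox-cycling liability assessed as DTT-driven conversion of resazurin (5 uM, with 200 uM DTT, HEPES pH 7.3) to fluorescent resorufin. Fluorescence at 525/598 nm measured initially and after 15 min dark incubation.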

[17] = qHTS for H2AX Agonists against the NCATS CANVASS Library (AID 1347378);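 further: phospho-H2AX S139 level in CHO-K1 lysates by TR-FRET emission ratio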; further: potency means the concentration at half of the fitted maximal effect
Outline: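 Following overnight seeding, CHO-K1 cells are incubated with a concentration series of compound for 3 hr at 37C (final DMSO 0.76%). Cells are then lysed, detection antibodies added, and emission ratio 665/620 nm recorded after 24 hr at room temperature.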

[18] = qHTS for inhibitors of ER calcium dysfunction: SERCaMP assay screened against the NCATS CANVASS Library (AID 1347393); further: nearly all actives have a fitted effect of over 40% in size; further: potency means the concentration at half of the fitted maximal effect
Outline: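 Thapsigargin-induced ER calcium depletion drives GLuc-SERCaMP secretion from SH-SY5Y cells; compounds given 16 h beforehand were scored by lowered coelenterazine luminescence after 4 h challenge.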

[19] = HPAF-II 18hr Apoptosis Induction qHTS against the NCATS CANVASS Library (AID 1347360)
Outline: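 Apoptosis was scored as caspase-3/7 activity in HPAF-II pancreatic cancer cells treated 18 hours with an 11-point concentration series.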

Measured: Potency

C=C[C@]1(C)CC[C@@H]([C@H](C)C(=O)/C=C/C(C)C)O1
not listed: [17] | [18] | [19]
inactive: all other assays above

C=CC(=C)CC[C@]1(C)[C@H]2C[C@H](OC(=O)C(C)CC)C=C3[C@H](OC(C)=O)O[C@H](OC(C)=O)[C@@]32[C@H](OC)C[C@@H]1C (some centres undefined)
active: [1] 3.44 µM | [3] 0.769 µM | [4] 1.52 µM | [5] 5.45 µM | [7] 6.05 µM | [8] 4.86 µM | [9] 19.3 µM | [17] 19.9 µM | [12] 15.2 µM | [13] 3.96 µM | [15] 6.76 µM
inactive: [14] | [18] | [16]

CN1CC[C@]2(c3cccc4c3N[C@@H]3N(C)CC[C@]43[C@@]34CCN(C)[C@@H]3Nc3c([C@]56CCN(C)[C@H]5Nc5ccccc56)cccc34)c3ccccc3N[C@H]12
inactive: [19] | [12] | [14] | [18] | [16]
active: [1] 4.72 µM | [2] 3.75 µM | [3] 18.8 µM | [4] 9.35 µM | [5] 10.6 µM | [7] 2.64 µM | [9] 9.41 µM

COc1ccc2cc(NC(=O)C3=NO[C@H]4[C@H](O)C=C[C@@H](Cl)[C@@]4(O)C3)c(=O)oc2c1OC
active: [4] 9.35 µM | [7] 11.8 µM | [18] 15.3 µM
not listed: [2] | [13] | [14]
inactive: all other assays above

COc1ccc(/C=C2\COc3cc(O)ccc3C2=O)cc1
active: [4] 14.8 µM | [12] 20.9 µM | [14] 8.31 µM
inactive: [1] | [5] | [19] | [7] | [9] | [10] | [17] | [13] | [16]

CC1(C)C=Cc2c(ccc3c2OC[C@@H](c2ccc(O)cc2O)C3)O1
active: [12] 14.8 µM | [18] 30.5 µM
not listed: [2] | [3] | [4] | [8] | [14] | [17] | [19]
inactive: all other assays above

C=C(C)CC[C@H](Cc1c(O)cc(O)c2c1O[C@H](c1ccc(O)cc1O)CC2=O)C(=C)C
inactive: [2] | [5] | [6] | [7] | [9] | [17] | [11] | [15] | [16]
active: [3] 21.1 µM | [12] 18.6 µM | [18] 30.5 µM

Oc1ccc([C@H]2Oc3ccc(/C=C/c4cc(O)cc(O)c4)cc3C2c2cc(O)cc(O)c2)cc1 (some centres undefined)
not listed: [1] | [3] | [6] | [8] | [11] | [17] | [18]
inactive: all other assays above

Oc1ccc(/C=C2/c3cc(O)cc(O)c3C(c3ccc(O)cc3)[C@H]2c2cc(O)cc(O)c2)cc1 (some centres undefined)
active: [1] 3.75 µM | [2] 14.9 µM
not listed: [5] | [19]
inactive: all other assays above

C=C(C)C(=O)O[C@H]1C[C@H](C)[C@@H](OC(C)=O)CC[C@@]2(C)O[C@@H]2[C@H]2OC(=O)C(COC(C)=O)=C12
inactive: [10] | [12] | [16]
active: [1] 6.66 µM | [3] 8.41 µM | [4] 0.833 µM | [5] 7.47 µM | [7] 2.64 µM | [13] 17.2 µM | [18] 0.86 µM

C[C@]12CC[C@]3(C1)[C@H](CC2=O)CC(OC(=O)c1ccccc1)[C@H]1[C@@](CO)(C(=O)O)CCC[C@@]13C (some centres undefined)
active: [7] 10.5 µM | [14] 18.6 µM
not listed: [13]
inactive: all other assays above

C=C[C@]1(C)CC[C@@H]([C@H](C)C(=O)OCC)O1
not listed: [2] | [4] | [7] | [12] | [14] | [19]
inactive: all other assays above
